Assay outcomes: PubChem BioAssay, National Center for Advancing Translational Sciences (NCATS)
12-LOX inh = inhibitors of human 12S-lipoxygenase ALOX12. P18054. purified 12hLO, xylenol orange hydroperoxide absorbance. Potency, µM (doses to about 108 µM), actives largely listed as inhibitors. 580,000 compounds, 1.1% hits
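Purified human 12hLO at 150 nM in 25 mM Hepes, 0.01% Triton X-100, pH 7.0, preincubated 15 min at room temperature with compound. Reaction started with 40 uM arachidonic acid, 30 min at room temperature. Hydroperoxide measured by Fe-xylenol orange, 573/405 nm absorbance ratio.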
PLK1 PBD inh = inhibitors of human PLK1 polo-box domain binding; P53350; Plk1 PBD binding of FITC phosphopeptide, fluorescence polarization; Potency, µM, most hits filed as inhibitors; 360,000 compounds, 2.8% hits; AID 720504; further: series mostly up to about 57 µM; nearly all actives have a fitted effect of over 65% in size
Target sequence (P53350 whole entry, looked up, the tested form may be a part): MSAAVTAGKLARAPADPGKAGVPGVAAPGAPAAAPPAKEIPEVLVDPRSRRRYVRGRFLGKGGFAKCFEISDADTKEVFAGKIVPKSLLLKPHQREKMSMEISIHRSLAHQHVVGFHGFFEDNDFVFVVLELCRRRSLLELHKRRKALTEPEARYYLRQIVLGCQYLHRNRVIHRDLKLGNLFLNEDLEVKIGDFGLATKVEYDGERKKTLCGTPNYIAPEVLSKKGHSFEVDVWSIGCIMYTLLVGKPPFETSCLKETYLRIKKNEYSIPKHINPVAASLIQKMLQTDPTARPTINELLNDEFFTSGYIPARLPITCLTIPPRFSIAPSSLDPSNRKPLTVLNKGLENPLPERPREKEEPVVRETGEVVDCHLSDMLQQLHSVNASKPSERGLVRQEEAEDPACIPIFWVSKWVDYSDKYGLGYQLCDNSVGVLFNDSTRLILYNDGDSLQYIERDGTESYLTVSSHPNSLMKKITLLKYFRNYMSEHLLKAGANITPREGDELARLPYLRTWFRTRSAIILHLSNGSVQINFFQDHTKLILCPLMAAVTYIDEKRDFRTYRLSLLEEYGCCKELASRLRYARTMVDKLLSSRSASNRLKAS
VDR inh = blocks the human vitamin D receptor | 400,000 compounds, 0.93% hits | VDR-SRC2-3 peptide fluorescence polarization, 2 h | Potency, µM, most hits filed as inhibitors
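Fluorescence polarization assay measuring small-molecule disruption of VDR binding to the coregulator peptide SRC2-3. Compounds were pin-transferred (23 nl) into the reagent mix and incubated 2 h at room temperature before reading.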
Sfp PPTase inh = blocks B. subtilis Sfp PPTase activity; Biochemical Sfp PPTase activity, qHTS; Potency, µM, hits mostly inhibitors; Q9F4F7; AID 1490; 310,000 compounds, 3.5% hits;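 further: the enzyme is Sfp with the accession as filed and its product quenches rhodamine fluorescence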
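Reaction rates are the 30-min fluorescence difference (ex 525, em 598 nm) in wells containing 15 nM Sfp, 5 uM rhodamine-CoA and 12.5 uM BHQ-2-YbbR at pH 7.6 with 10 mM MgCl2.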
Hits are given with their value; 0 = inactive; ? = inconclusive; - = no result shown. Most compounds without a hit are left out; they make up all but 4.2% or so of the library. The call rests on the fitted dose curve; in most records, active means well fitted curve in the direction sought with a large enough effect; inconclusive means small, poorly fitted or top-dose-only effect, or another doubt; inactive means no such curve, though single readings can be large; an effect the other way counts as inactive or inconclusive.

SMILES	12-LOX inh	PLK1 PBD inh	VDR inh	Sfp PPTase inh
Cc1cc(N=NC(=O)c2ccccc2O)c2ccccc2c1O	0	26.7µM	0	0
CC(NC(=O)c1cccnc1)c1ccc2c(c1)OCO2 (configuration not stated)	0	0	0	0
COc1cc(Cl)cc(C(c2c(C(=O)O)[nH]c3ccccc23)c2c(C(=O)O)[nH]c3ccccc23)c1O	16µM	24µM	?	0
CC(=O)c1ccc(N2CCN(C(=O)c3ccc4c(=O)[nH]c5c(C(=O)NC6CCCC6)sc(=S)n5c4c3)CC2)cc1	0	-	-	-
O=c1c2c(-c3ccco3)csc2nc(SCc2cn3cccnc3n2)n1-c1ccccc1	?	24µM	0	18µM
N#CC1=C(S)N(c2ccccc2)C(c2cccs2)NC1=O (configuration not stated)	?	?	?	10µM
COc1ccc(-c2csc(Nc3ccc(S(N)(=O)=O)cc3)n2)cc1OC	?	8.4µM	0	0
Cc1ccc(NC(=O)CN(C)C(=O)c2ccc(Cl)c([N+](=O)[O-])c2)cc1	0	0	0	0
Cc1ccccc1-c1csc(N)n1	0	?	0	-
CC(C)C(C(=O)Nc1nccs1)N1C(=O)c2ccccc2C1=O (configuration not stated)	0	21µM	0	0
CC(C)(C)OC(=O)NCC12C=CC(O1)C1C(=O)N(Cc3ccccc3)C(=O)C12 (configuration not stated)	0	0	0	70.8µM
S=C(NCCc1ccncc1)Nc1ccccc1	0	?	0	0
S=C(NCC1CCCO1)NC1CCCCC1 (configuration not stated)	0	0	0	11µM
CC(=O)c1cccc(NC(=O)CSc2ccc(-c3ccc4c(c3)OCO4)nn2)c1	?	0	0	?
Cc1cccnc1NC(=S)Nc1ccc(Br)cc1Cl	11.2µM	0	0	20µM
O=C(NC(=S)Nc1cc(C(F)(F)F)ccc1Cl)c1ccccc1	?	0	0	0
O=c1[nH]cnc(O)c1C1C=CC=CC=C1	0	0	40µM	-
O=[N+]([O-])c1cccc(-c2nc(NCc3ccccc3)c3ccccc3n2)c1	0	0	0	0
CC(C)(C)c1cc(C(=O)CCN2CCOCC2)cc(C(C)(C)C)c1O	?	?	50µM	0
CON/C=N/C(=S)Nc1ncc(C(F)(F)F)cc1Cl	?	0	0	11µM
C/C(=N/O)c1ccccn1	0	0	0	40µM
COc1ccccc1CCNC(=O)CSc1ccc(-c2ccco2)nn1	0	0	0	22.4µM
O=C(CCc1ccccc1)NNC(=S)NC(=O)c1ccc(Cl)cc1	13µM	0	0	50µM
Cc1ccc([C@H]2C(C(=O)O)=CC[C@@H](c3ccc(C(C)C)cc3)N2S(=O)(=O)c2ccc(C)cc2)cc1	?	24µM	0	-
CCCC(=O)O[C@]1(C(=O)COC(C)=O)CC[C@H]2C3C[C@H](F)C4=CC(=O)C=CC4(C)[C@@]3(F)[C@@H](O)CC21C (some centres not stated)	-	-	0	0
SMILES	12-LOX inh	PLK1 PBD inh	VDR inh	Sfp PPTase inh
CCC(=O)NC(=S)Nc1ccccc1OC	0	24µM	0	0
O=C(CSc1ncn[nH]1)c1ccccc1	0	24µM	?	56µM
CN1CCN(c2ccc(Cl)cc2NS(=O)(=O)c2ccccc2Cl)CC1	?	27µM	0	0
O=[N+]([O-])c1ccc(NS(=O)(=O)c2ccc(I)s2)c([N+](=O)[O-])c1	16µM	-	-	-
CCOC(=O)N1CCC(N2CCN(c3cc(C)ccc3C)CC2)CC1	6.3µM	0	0	0
Cc1ccnc(NC(=O)c2ccccc2[N+](=O)[O-])c1	?	9.5µM	0	22µM
O=C(CN1CCCC1c1cccs1)C12CC3CC(CC(C3)C1)C2 (configuration not stated)	6.3µM	-	-	-
CC1CCc2sc(C(=O)NC3CCCCC3)cc2C1 (configuration not stated)	0	0	0	-
Cc1ccc2nsnc2c1NC(=O)COc1ccc(C(C)(C)C)cc1	0	-	-	-
NNc1nc(Nc2ccc([N+](=O)[O-])cc2)nc(N2CCCCCC2)n1	0	0	0	0
C=CCOC(=O)C1=C(C)NC(SCC(=O)OCC)=C(C#N)C1c1ccc(O)c(OC)c1 (configuration not stated)	-	0	0	0
Cc1ccc(NC(=S)NNc2ncc(C(F)(F)F)cc2Cl)cc1	0	0	0	0
COc1cc(C2C(C(=O)c3ccc(C)o3)=C(O)C(=O)N2c2cc(C)on2)cc(OC)c1OC (configuration not stated)	?	0	0	0
COc1ccc2nc(Cl)c(/C=N/Nc3ccccn3)cc2c1	0	0	0	15.8µM
Cc1ccccc1C(=O)N1CCC(CCC(=O)O)CC1	0	-	-	-
CCCCNC(=S)N/N=C/C1=CCC2CC1C2(C)C (configuration not stated)	?	0	0	0
FC(F)Sc1nc2ccccc2s1	0	-	-	-
Cc1nc2sc(C(c3ccccc3)N3CC(C)OC(C)C3)c(O)n2n1 (configuration not stated)	0	0	0	0
COCC1(CNC(=O)NC(C)C)C[C@@H](O)[C@@H](O)C1 (some centres not stated)	0	-	-	-
CCc1nc2ccccc2n1CC(O)c1cccc(Br)c1 (configuration not stated)	0	-	-	-
O=C(Nc1cccc(C(F)(F)F)c1)c1cccnc1N1CCN(c2ccccc2)CC1	?	0	0	22.4µM
Oc1ccc(Br)cc1/C=N/NC(=S)NCCc1ccccc1	?	0	0	0
Cc1ccc(S(=O)(=O)c2nc(S(=O)(=O)CCO)sc2N2CCOCC2)cc1	0	30µM	0	0
CCC(Oc1ccccc1)C(=O)Nc1ccc(-c2nnc(-c3ccco3)o2)cc1 (configuration not stated)	0	0	0	0
S=C(NCC1CCCO1)c1ccc(Br)cc1 (configuration not stated)	?	11.9µM	?	20µM
SMILES	12-LOX inh	PLK1 PBD inh	VDR inh	Sfp PPTase inh
Cc1cccc(NC(=O)CSc2nc3c(cc2C#N)CCCC3)c1	0	-	-	-
CCOC(=O)C1CCN(C(C(=O)NC2CCCCC2)c2ccc(OC)cc2)CC1 (configuration not stated)	0	26.7µM	0	0
CCCNC(=O)c1ccc(N2CCC3(CC2)CC(c2ccccc2)=NO3)c(NC(=O)c2ccc(Br)cc2)c1	0	0	0	0
COc1ccc(NC(=O)CCS(=O)(=O)c2ccc3nc(C)sc3c2)cc1OC	0	0	0	0
O=C(NC1CCCCC1)N1CCC(c2nnc3n2CCNC3)CC1	13µM	-	-	-
CCOc1cc(/C=C2/C(=N)N3C(=NC2=O)SN=C3S(C)(=O)=O)ccc1OS(=O)(=O)c1ccccc1	-	15µM	25µM	0
O=C(NC12CC3CC(CC(C3)C1)C2)c1ccc(Cl)cc1	0	-	-	-
COc1ccc(NC(=S)Nc2ccccc2)cc1	?	0	0	0
CC(=O)NCCOc1nc(N(C)C)nc(N2CCOCC2)n1	0	0	0	0
CCc1cc(C(=O)NNC(=S)NC(=O)c2ccccc2)cs1	40µM	-	-	-
O=C(CSc1ncn[nH]1)c1cccc([N+](=O)[O-])c1	0	?	?	50µM
Cc1nn2c(=S)[nH]nc2[nH]c1=O	0	?	0	13µM
CCc1cc2c(SCC(=O)NC3CCCC3)ncnc2s1	0	0	-	-
